Where a name gives a salt, the structure may show the parent alone. In all, about 2,800 compounds were measured (“cell viability relative to vehicle”: median about 1.1, lowest 2% from about 0.19 on). Only a selection was taken, and the lowest values are over-represented in it overall.
system: NCI-H2228 parental; experiment: cell viability relative to vehicle (fraction of vehicle); NCI-H2228 is an ALK-positive lung cancer line and DTP means drug-tolerant persister; higher = less growth inhibition; details: 100 nM; treatment time 6 days
Procedure, shortened: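 NCI-H2228 parental cells and drug-tolerant persister cells were plated in 384-well plates; the persisters had been generated with 1000 nM of a targeted drug over 13 days. One day later, the 3114-agent TargetMol anti-cancer compound library was added at 100 nM, with DMSO serving as vehicle. ATP was measured 6 days after that using the CellTiter-Glo 3D Cell Viability Assay. Values are cell viability expressed relative to vehicle-treated cells.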

Going from CC(=O)OC(CC(C)C1=C2C[C@H](O)C3[C@@]4(C)CCC(=O)C(C)(C)C4CC[C@]3(C)[C@@]2(C)CC1)C1OC1(C)C (some centres undefined) [Alisol B 23-acetate] to CC1(C)CC[C@]2(C(=O)O)CC[C@]3(C)C(=CC[C@@H]4[C@@]5(C)CCC(=O)C(C)(C)[C@@H]5CC[C@]43C)[C@@H]2C1 [Oleanonic Acid], the cell viability rises from 0.99 to 1.12.

First: CC(C)C[C@H](NC(=O)[C@@H](O)[C@H](N)Cc1ccccc1)C(=O)O [Bestatin hydrochloride]
Second: CC(C)C[C@H](NC(=O)[C@H](Cc1ccccc1)NC(=O)c1cnccn1)B(O)O [Bortezomib]
The cell viability of the first is higher: 1.16 for the first, 0.067 for the second.

CNC(=O)[C@H](Cc1ccccc1)NC(=O)[C@H](CC(C)C)[C@H](CSc1cccs1)C(=O)NO [Batimastat] and CC(C)C[C@H](NC(=O)[C@@H](O)[C@H](N)Cc1ccccc1)C(=O)O [Ubenimex] are the same in cell viability: 1.08 for the first, 1.08 for the second.

Going from CC(C)C[C@H](NC(=O)[C@@H](NC(=O)c1cccc(-c2ccccc2)n1)[C@@H](C)O)B(O)O [Delanzomib] to O=C(Nc1cccc(-c2ccccc2)c1)OC1CCCCC1, the cell viability rises from 0.096 to 1.01.

Compared with CCCOc1ccc(/C=C2\SC(=O)NC2=O)cc1, CCCOc1ccc(CCc2nc3cc(-c4c(C)noc4C)ccc3n2CCN2CCOCC2)cc1 [PF-CBP1 hydrochloride] is lower in cell viability: 1.11 for the first, 1.06 for the second.

First: CCn1c(=Cc2cccc[n+]2CC)sc(=C2Sc3ccccc3N2C)c1=O
Second: CONC(=O)Nc1ccc(-c2sc3c(c2CN(C)Cc2ccccc2)c(=O)n(-c2ccccc2)c(=O)n3Cc2c(F)cccc2F)cc1 [Sufugolix]
The cell viability of the first is higher: 1.04 for the first, 0.979 for the second.

Compared with COc1ccc(/C=C/c2cc(O)cc(O[C@@H]3O[C@H](CO)[C@@H](O)[C@H](O)[C@H]3O)c2)cc1O [Rhaponiticin], OC[C@H]1O[C@@H](Oc2ccc3c(c2)OC[C@H]2c4cc5c(cc4O[C@@H]32)OCO5)[C@H](O)[C@@H](O)[C@@H]1O [Trifolirhizin] is lower in cell viability: 1.11 for the first, 1.02 for the second.

Going from CC(C)=CCC[C@](C)(O[C@@H]1O[C@H](CO)[C@@H](O)[C@H](O)[C@H]1O)[C@H]1CC[C@]2(C)[C@@H]1[C@H](O)C[C@@H]1[C@@]3(C)CC[C@H](O)C(C)(C)[C@@H]3[C@@H](O)C[C@]12C [Ginsenoside F1] to CC(C)=CCC[C@](C)(O[C@@H]1O[C@H](CO)[C@@H](O)[C@H](O)[C@H]1O)[C@H]1CC[C@]2(C)[C@@H]1[C@H](O)C[C@@H]1[C@@]3(C)CC[C@H](O[C@@H]4O[C@H](CO)[C@@H](O)[C@H](O)[C@H]4O[C@@H]4O[C@H](CO)[C@@H](O)[C@H](O)[C@H]4O)C(C)(C)[C@@H]3CC[C@]12C [Ginsenoside Rd], the cell viability rises from 1.1 to 1.18.

Going from C=C1CC[C@@H]2[C@](C)(CO[C@@H]3O[C@H](CO)[C@@H](O)[C@H](O)[C@H]3O)CCC[C@@]2(C)[C@@H]1CCC1=CCOC1=O [Neoandrographolide] to CC(=O)O[C@@H]1C[C@H](O)[C@@]23CO[C@@H](O)[C@]1(C)[C@@H]2C[C@@H](O)[C@]1(C)[C@@H]3C(=O)[C@H](OC(C)=O)[C@@]2(C)[C@H](c3ccoc3)C[C@H]3O[C@]321 [Toosendanin], the cell viability falls from 1.08 to 0.147.

Compared with O=C1N[C@@H](Cc2c[nH]c3ccccc23)C(=O)N2CCC[C@@H]12 [Brevianamide F], O=C(Nc1c[nH]nc1-c1nc2ccc(CN3CCOCC3)cc2[nH]1)NC1CC1 is lower in cell viability: 1.05 for the first, 0.106 for the second.

First: Nc1nc(O)c2[nH]nnc2n1 [8-Azaguanine]
Second: CCOCc1nc2c(N)nc3ccccc3c2n1CC(C)(C)O [Resiquimod]
The cell viability of the first is lower: 0.571 for the first, 1.06 for the second.

Compared with COc1ccc(CNc2nc(N3CCC[C@H]3CO)ncc2C(=O)NCc2ncccn2)cc1Cl [Avanafil], CCc1cnn2c(NCc3ccc[n+]([O-])c3)cc(N3CCCC[C@H]3CCO)nc12 [Dinaciclib] is lower in cell viability: 0.966 for the first, 0.118 for the second.

First: O=C1C[C@@H](c2ccc(O)c(O)c2)Oc2cc(O)cc(O)c21 [Eriodictyol]
Second: CCNC(=O)c1noc(-c2cc(Cl)c(O)cc2O)c1-c1ccc(OC)cc1
The cell viability of the first is higher: 1.04 for the first, 0.237 for the second.

Compared with COc1cccc(OCCCN)c1-c1cc(Nc2cnc(C#N)cn2)n[nH]1 [Prexasertib dihydrochloride], N#Cc1cnc(Nc2cc(NC[C@H]3CNCCO3)c(C(F)(F)F)cn2)cn1 is higher in cell viability: 0.169 for the first, 1.07 for the second.

Going from Cc1cc(O)c(C(=O)CCC(C)C)c(=O)o1 [Pogostone] to CCNC(=O)c1noc(-c2cc(C(C)C)c(O)cc2O)c1-c1ccc(CN2CCOCC2)cc1 [Luminespib], the cell viability falls from 1.04 to 0.0552.

Going from O=C(NCc1ccc(S(=O)(=O)c2cc(F)cc(F)c2)cc1)c1ccc2nccn2c1 to Cc1ccc(S(=O)(=O)Cc2nc(-c3ccc(C(=O)NCc4cccnc4)cc3)oc2C)cc1, the cell viability rises from 0.117 to 0.875.

Compared with O=S(=O)(c1ccc(Cl)cc1)N1CCN(c2ccnc3cc(Cl)ccc23)CC1, CNS(=O)(=O)c1ccccc1Nc1nc(Nc2ccc(N3CCN(C)CC3)cc2OC)ncc1Cl [ALK inhibitor 2] is lower in cell viability: 1.08 for the first, 0.448 for the second.

Going from CCCCCCCCCCCCCCOc1ccc(C(=O)O)o1 to CCCCCCCCNc1cc(=O)[nH]c(=O)[nH]1, the cell viability falls from 1.05 to 1.01.

Compared with O=C(NCCN1CCOCC1)Nc1ccc(C(=O)/C=C/c2cccc(N3CCOCC3)n2)cc1, O=C(Nc1ccc(CN2CCOCC2)cc1)c1ccc(-c2cccc(Cl)c2)o1 is lower in cell viability: 1.09 for the first, 0.775 for the second.

First: CC(=O)c1cnc2ccc(-c3cc(Cl)c(O)c(Cl)c3)nc2c1N[C@H]1CC[C@H](CN(C)C)CC1
Second: CN1CCN(Cc2ccc(Nc3ncc(Cl)c(Nc4ccccc4S(=O)(=O)N(C)C)n3)cc2)CC1
The cell viability of the first is higher: 0.657 for the first, 0.0869 for the second.

First: O=C(NCCCNc1nc(Nc2cccc(CN3CCOCC3)c2)ncc1C1CC1)C1CCC1
Second: COCCN1CCN(Cc2ccc(-c3n[nH]c4c3C(=O)c3c(NC(=O)NN5CCOCC5)cccc3-4)cc2)CC1
The cell viability of the first is higher: 0.937 for the first, 0.253 for the second.

First: CCCC(CCC)C(=O)Nc1ccn([C@@H]2O[C@H](CO)[C@@H](O)C2(F)F)c(=O)n1
Second: Nc1ccn([C@@H]2O[C@H](CO)[C@@H](O)C2(F)F)c(=O)n1 [Gemcitabine]
The cell viability of the first is higher: 1.12 for the first, 0.0956 for the second.

Compared with Nc1ccn([C@@H]2O[C@H](CO)[C@@H](O)[C@H]2O)c(=O)n1 [Cytidine], Nc1ccn([C@@H]2O[C@H](CO)[C@@H](O)[C@@H]2O)c(=O)n1 [Cytarabine] is lower in cell viability: 0.915 for the first, 0.12 for the second.

First: Nc1ccn([C@H]2C[C@H](O)[C@@H](CO)O2)c(=O)n1 [2'-Deoxycytidine monohydrate]
Second: Nc1ccn([C@@H]2CS[C@H](CO)O2)c(=O)n1 [Lamivudine]
The cell viability of the first is lower: 1.07 for the first, 1.21 for the second.

Going from CC(=O)Nc1ccn([C@@H]2O[C@H](CO)[C@@H](O)[C@H]2O)c(=O)n1 [N4-Acetylcytidine] to Nc1ccn([C@@H]2O[C@H](CO)[C@@H](O)C2(F)F)c(=O)n1 [Gemcitabine HCl], the cell viability falls from 1.06 to 0.121.

Compared with C[C@H](NP(=O)(OC[C@H]1O[C@@H](n2ccc(N)nc2=O)C(F)(F)[C@@H]1O)Oc1ccccc1)C(=O)OCc1ccccc1 (some centres undefined) [Acelarin], Nc1ccccc1NC(=O)CCCCCCC(=O)Nc1ccccc1 is higher in cell viability: 0.135 for the first, 1.09 for the second.

Compared with CCNC(=O)c1cc2c(-c3cc(C(C)(C)O)ccc3Oc3c(C)cc(F)cc3C)cn(C)c(=O)c2[nH]1, Cc1ncc(CCCN(C)C)cc1Nc1ncc2c(n1)-c1ccc(C(F)(F)F)cc1NC(=S)C2 is lower in cell viability: 0.898 for the first, 0.178 for the second.

Going from C[C@H](NC(=O)CCC(F)(F)F)C(=O)N[C@@H]1C(=O)N(CCO)c2ncccc2-c2ccccc21 [Crenigacestat] to O=C(Nc1ccc(OC(F)(F)Cl)cc1)c1cnc(N2CC[C@@H](O)C2)c(-c2cc[nH]n2)c1 [Asciminib], the cell viability rises from 1.05 to 1.11.

Compared with C=CC(=O)Nc1ccc(CN2C(=O)N(c3cc(OC)cc(OC)c3)Cc3cnc(Nc4ccc(N5CCN(C)CC5)cc4)nc32)cc1, COc1cc(N2CCC(N3CCN(C)CC3)CC2)ccc1Nc1ncc(Cl)c(Nc2ccccc2S(=O)(=O)C(C)C)n1 is lower in cell viability: 0.858 for the first, 0.421 for the second.

Going from O=c1cc(N2CCOCC2)oc2c(-c3ccc4c(c3)OCCO4)csc12 to O=C(NC1CCOCC1)c1ccc(-c2cc(-c3c[nH]nc3-c3ccccn3)ccn2)cc1, the cell viability falls from 1.14 to 1.01.

Compared with Cc1c[nH]c2nc(Nc3ccc(N4CCN(C)CC4)c(F)c3)nc(-c3cccc(CC#N)c3)c12, COc1ccc(CCc2cc(OC)c(OC)c(OC)c2)cc1O [Erianin] is lower in cell viability: 0.777 for the first, 0.335 for the second.

First: C=C(C)[C@@H]1CC[C@]2(C)[C@H](CC=C3[C@@H]4[C@@H](C)[C@H](C)CC[C@]4(C)CC[C@]32C)[C@@]1(C)CCC(=O)O [Roburic acid]
Second: CC(=O)O[C@H]1CC(=O)OC(C)(C)[C@@H]2CC(=O)[C@]3(C)[C@H](CC[C@@]4(C)[C@@H](c5ccoc5)OC(=O)[C@H]5O[C@]543)[C@@]12C [Nomilin]
The cell viability of the first is lower: 1.08 for the first, 1.13 for the second.

Compared with CC1=C[C@]2(O)O[C@@]3(CC2=C(C)C)[C@@H](C)CC[C@@H]13 [Curcumenol], CCC(=O)Oc1ccc2c(c1)CCC1C2CCC2(C)C(OC(=O)CC)CCC12 (stereo not drawn) [17-Beta-Estradiol-3,17-Dipropionate] is higher in cell viability: 1.1 for the first, 1.24 for the second.

Compared with CC(C)=CCC(OC(=O)C=C(C)C)C1=CC(=O)c2c(O)ccc(O)c2C1=O (stereo not drawn) [beta, beta-dimethylacrylshikonin], O=C(/C=C/c1ccc(O)cc1)C1=C(O)C(O)([C@@H]2O[C@H](CO)[C@@H](O)[C@H](O)[C@H]2O)C(O)=C([C@@H]2O[C@H](CO)[C@@H](O)[C@H](O)[C@H]2O)C1=O (some centres undefined) [Hydroxysafflor yellow A] is higher in cell viability: 1.03 for the first, 1.07 for the second.

With NC(=O)Cc1cc[nH]n1 [1H-Pyrazole-3-acetamide] the cell viability was 0.268.
